Test results taken from PMC5700166.
Positions count from the first letter of the chain named.

Columns and labels:
Assay in all cases: protein-binding microarray (PBM); PBM: ~300 nM protein, 6 mM HEPES pH 7.8, 80 mM KCl, 0.5 mM EDTA, 0.5 mM EGTA, 6% glycerol, 35 ng/ul poly-dIdC, 1% milk, 1 h, room temperature; Ap Aiptasia and Nv Nematostella (sea anemones) / Co Capsaspora / Aq Amphimedon (sponge) / Dm Drosophila / Hu human; RHD is the Rel homology domain; high values mean tight binding
Details in all cases: dsDNA, one strand shown
[1] = target: T1, GST-Nv-NF-kB (Ser allele) (Nematostella vectensis, UniProt A7UNT2 2-411)
T1 sequence: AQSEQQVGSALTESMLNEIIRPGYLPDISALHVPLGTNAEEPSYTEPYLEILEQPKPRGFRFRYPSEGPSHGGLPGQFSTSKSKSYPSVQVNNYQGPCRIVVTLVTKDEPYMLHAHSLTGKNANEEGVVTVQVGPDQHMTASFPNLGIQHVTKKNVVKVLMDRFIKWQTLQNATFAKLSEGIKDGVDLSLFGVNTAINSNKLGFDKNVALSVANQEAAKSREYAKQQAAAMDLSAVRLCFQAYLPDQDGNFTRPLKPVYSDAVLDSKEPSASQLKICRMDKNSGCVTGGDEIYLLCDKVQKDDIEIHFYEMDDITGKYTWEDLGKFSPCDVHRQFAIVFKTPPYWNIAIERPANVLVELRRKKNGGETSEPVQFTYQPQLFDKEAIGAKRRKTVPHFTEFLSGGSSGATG

GST-Dm-Relish = target: T2, GST-Dm-Relish (Drosophila melanogaster, UniProt Q94527 99-473)
T2 sequence: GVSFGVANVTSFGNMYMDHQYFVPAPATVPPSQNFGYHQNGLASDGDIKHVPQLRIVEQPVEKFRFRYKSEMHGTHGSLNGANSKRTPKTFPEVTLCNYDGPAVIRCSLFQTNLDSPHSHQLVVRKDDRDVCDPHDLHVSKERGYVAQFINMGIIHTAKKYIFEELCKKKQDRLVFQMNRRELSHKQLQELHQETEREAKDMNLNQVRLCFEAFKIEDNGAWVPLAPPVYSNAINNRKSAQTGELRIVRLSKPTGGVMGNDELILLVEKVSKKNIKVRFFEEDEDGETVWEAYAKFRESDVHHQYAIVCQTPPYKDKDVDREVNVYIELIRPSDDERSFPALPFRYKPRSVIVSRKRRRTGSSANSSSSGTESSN

GST-Hu-p50 = GST-Hu-p50 (Homo sapiens, UniProt P19838 7-356)
[2] = target: T3, GST-Nv-NF-kB (Cys allele) (Nematostella vectensis, UniProt E5G601 2-411)
T3 sequence: T1 sequence with R21Q, S66C, N207S, Q215E, A217V, K225E, E268A, E399D

GST-Co-NF-kB = target: T4, GST-Co-NF-kB (Capsaspora owczarzaki, UniProt F1ARL5 200-546)
T4 sequence: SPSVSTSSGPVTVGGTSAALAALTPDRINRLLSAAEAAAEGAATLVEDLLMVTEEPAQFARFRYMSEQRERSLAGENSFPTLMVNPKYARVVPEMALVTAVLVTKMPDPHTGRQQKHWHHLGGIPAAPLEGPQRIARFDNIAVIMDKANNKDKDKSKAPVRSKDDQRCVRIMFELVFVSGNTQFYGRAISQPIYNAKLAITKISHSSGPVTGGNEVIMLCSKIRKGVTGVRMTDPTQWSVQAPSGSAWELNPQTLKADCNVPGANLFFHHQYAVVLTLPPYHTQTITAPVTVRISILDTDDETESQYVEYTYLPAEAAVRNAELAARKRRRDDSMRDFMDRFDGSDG

GST-Aq-NF-kB = target: T5, GST-Aq-NF-kB (Amphimedon queenslandica, UniProt A9Y5G7 2-389)
T5 sequence: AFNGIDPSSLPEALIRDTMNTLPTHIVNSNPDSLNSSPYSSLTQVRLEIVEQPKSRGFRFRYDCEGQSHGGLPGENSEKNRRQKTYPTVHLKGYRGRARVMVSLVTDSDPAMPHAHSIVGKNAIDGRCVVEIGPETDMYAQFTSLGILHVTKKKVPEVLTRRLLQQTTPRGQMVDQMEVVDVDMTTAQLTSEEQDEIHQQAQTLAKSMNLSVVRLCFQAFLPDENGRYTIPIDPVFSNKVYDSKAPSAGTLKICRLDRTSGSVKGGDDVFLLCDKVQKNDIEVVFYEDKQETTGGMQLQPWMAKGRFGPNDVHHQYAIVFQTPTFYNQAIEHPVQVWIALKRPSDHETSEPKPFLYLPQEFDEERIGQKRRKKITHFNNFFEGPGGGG

GST-Ap-NF-kB RHD = target: T6, GST-Ap-NF-kB RHD (Exaiptasia pallida (Aiptasia), UniProt A0A913YAJ5 2-422)
T6 sequence: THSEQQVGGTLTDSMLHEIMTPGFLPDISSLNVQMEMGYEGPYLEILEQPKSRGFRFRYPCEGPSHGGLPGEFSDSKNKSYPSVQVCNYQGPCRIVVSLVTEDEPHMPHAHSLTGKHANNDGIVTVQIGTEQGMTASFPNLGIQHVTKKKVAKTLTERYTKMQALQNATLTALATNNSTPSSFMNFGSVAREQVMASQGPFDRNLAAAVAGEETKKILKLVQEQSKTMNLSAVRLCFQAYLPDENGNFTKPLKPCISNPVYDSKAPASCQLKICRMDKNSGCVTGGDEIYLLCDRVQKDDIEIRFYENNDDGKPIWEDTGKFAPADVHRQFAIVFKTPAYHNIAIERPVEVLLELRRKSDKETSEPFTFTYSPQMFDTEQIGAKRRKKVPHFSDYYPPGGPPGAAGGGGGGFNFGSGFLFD

Chain of GST-Hu-p50 (P19838 7-356): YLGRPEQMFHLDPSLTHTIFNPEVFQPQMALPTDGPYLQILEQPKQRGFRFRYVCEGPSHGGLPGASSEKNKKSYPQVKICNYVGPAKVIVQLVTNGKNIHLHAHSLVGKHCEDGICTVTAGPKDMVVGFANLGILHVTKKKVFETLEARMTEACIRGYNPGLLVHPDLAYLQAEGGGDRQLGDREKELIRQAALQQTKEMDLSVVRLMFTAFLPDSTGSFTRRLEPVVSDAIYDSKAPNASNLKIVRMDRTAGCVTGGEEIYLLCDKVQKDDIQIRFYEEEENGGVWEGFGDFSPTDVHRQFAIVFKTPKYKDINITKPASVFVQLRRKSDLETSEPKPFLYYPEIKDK

“CCGATTAACATCACCGAAATTCCTGATGTTAATCGGGTCTTGATTCGCTTGACGCTGCTG” showed a binding signal [1] of 1.53 z-score, a binding signal (GST-Dm-Relish) of 1.25 z-score and a binding signal (GST-Hu-p50) of 2.52 z-score.
Sequence “CCGATTAACATCACGGAAAAAACTGATGTTAATCGGGTCTTGATTCGCTTGACGCTGCTG” has a binding signal [2] of 1.12 z-score, a binding signal [1] of 1.13 z-score and a binding signal (GST-Co-NF-kB) of 1.37 z-score. It also gave a binding signal (GST-Dm-Relish) of 1.6 z-score and a binding signal (GST-Hu-p50) of 1.36 z-score.
With “CCGATTAACATCATGATATCCGGTGATGTTAATCGGGTCTTGATTCGCTTGACGCTGCTG” the binding signal (GST-Dm-Relish) was 1.07 z-score and the binding signal (GST-Hu-p50) was 1.11 z-score.
With “CCGATTAACATCAGGAAATACCATGATGTTAATCGGGTCTTGATTCGCTTGACGCTGCTG” the binding signal (GST-Dm-Relish) was 3.07 z-score and the binding signal (GST-Aq-NF-kB) was 3.27 z-score.
Work on “CCGATTAACATCAGAATTTTTCCTGATGTTAATCGGGTCTTGATTCGCTTGACGCTGCTG” yielded a binding signal (GST-Hu-p50) of 1.1 z-score.
For “CCGATTAACATCACCCACCGATTTGATGTTAATCGGGTCTTGATTCGCTTGACGCTGCTG”, the binding signal (GST-Ap-NF-kB RHD) was 1.07 z-score.
“CCGATTAACATCAAGATTAGGGATGATGTTAATCGGGTCTTGATTCGCTTGACGCTGCTG” was tested, and the binding signal (GST-Ap-NF-kB RHD) was 1.31 z-score.
“CCGATTAACATCAGCAAATTTCCTGATGTTAATCGGGTCTTGATTCGCTTGACGCTGCTG” gave a binding signal (GST-Hu-p50) of 1.07 z-score.
In the case of “CCGATTAACATCATGGTGCTTAATGATGTTAATCGGGTCTTGATTCGCTTGACGCTGCTG”, the binding signal (GST-Hu-p50) is reported as 1.41 z-score.
“CCGATTAACATCACAGCGTGAGGTGATGTTAATCGGGTCTTGATTCGCTTGACGCTGCTG” was tested, and the binding signal (GST-Dm-Relish) was 1.34 z-score and the binding signal (GST-Hu-p50) was 1.16 z-score.
“CCGATTAACATCACCTGAACTATTGATGTTAATCGGGTCTTGATTCGCTTGACGCTGCTG” gave a binding signal (GST-Hu-p50) of 1.45 z-score.
“CCGATTAACATCAAGGAAAGTCCTGATGTTAATCGGGTCTTGATTCGCTTGACGCTGCTG” was tested, and the binding signal (GST-Dm-Relish) was 3.16 z-score and the binding signal (GST-Aq-NF-kB) was 4.65 z-score.
Work on “CCGATTAACATCAGGAAAGACCATGATGTTAATCGGGTCTTGATTCGCTTGACGCTGCTG” yielded a binding signal (GST-Dm-Relish) of 1.35 z-score and a binding signal (GST-Aq-NF-kB) of 1.49 z-score.
In the case of “CCGATTAACATCATATTGGGAAATGATGTTAATCGGGTCTTGATTCGCTTGACGCTGCTG”, the binding signal [2] is reported as 2.26 z-score, the binding signal [1] is reported as 1.92 z-score and the binding signal (GST-Co-NF-kB) is reported as 2.03 z-score. The binding signal (GST-Hu-p50) was 1.12 z-score.
“CCGATTAACATCACCTAACTTGATGATGTTAATCGGGTCTTGATTCGCTTGACGCTGCTG” showed a binding signal [1] of 1.07 z-score and a binding signal (GST-Hu-p50) of 1.66 z-score.
Work on “CCGATTAACATCACCTTGAACGGTGATGTTAATCGGGTCTTGATTCGCTTGACGCTGCTG” yielded a binding signal [2] of 1.56 z-score, a binding signal [1] of 1.73 z-score and a binding signal (GST-Dm-Relish) of 1.69 z-score. It also gave a binding signal (GST-Hu-p50) of 2.74 z-score.
Work on “CCGATTAACATCAATTCCCAACCTGATGTTAATCGGGTCTTGATTCGCTTGACGCTGCTG” yielded a binding signal [2] of 2.15 z-score, a binding signal [1] of 1.9 z-score and a binding signal (GST-Co-NF-kB) of 2.06 z-score. The binding signal (GST-Hu-p50) was 1.06 z-score.
With “CCGATTAACATCACCTTGTGATCTGATGTTAATCGGGTCTTGATTCGCTTGACGCTGCTG” the binding signal (GST-Hu-p50) was 1.21 z-score.
“CCGATTAACATCACCTTAGGTTTTGATGTTAATCGGGTCTTGATTCGCTTGACGCTGCTG” was tested, and the binding signal (GST-Hu-p50) was 1.04 z-score.
Work on “CCGATTAACATCATGTTTGCGGGTGATGTTAATCGGGTCTTGATTCGCTTGACGCTGCTG” yielded a binding signal (GST-Ap-NF-kB RHD) of 1.22 z-score, a binding signal (GST-Co-NF-kB) of 1.02 z-score and a binding signal (GST-Hu-p50) of 1.53 z-score.
In the case of “CCGATTAACATCACCTTTTACATTGATGTTAATCGGGTCTTGATTCGCTTGACGCTGCTG”, the binding signal (GST-Hu-p50) is reported as 1.53 z-score.
Work on “CCGATTAACATCACCCTCCAATTTGATGTTAATCGGGTCTTGATTCGCTTGACGCTGCTG” yielded a binding signal (GST-Hu-p50) of 1.13 z-score.
Sequence “CCGATTAACATCAGGACTTTACATGATGTTAATCGGGTCTTGATTCGCTTGACGCTGCTG” has a binding signal (GST-Dm-Relish) of 6.1 z-score and a binding signal (GST-Aq-NF-kB) of 1.25 z-score.
